# From PubChem BioAssay AID435019 (Southern Research Specialized Biocontainment Screening …, 2010)
# Hit rate of the full screen: of about 2,300 compounds, about 1,200 (52%) were called active. So high a share suggests a set chosen from earlier hits. The list shows a part of the results. Entries with a potency or affinity are not part of this list. Values without a mark were called inactive. How the calls were made is not given here.
# Assay: mammalian cell cytotoxicity, dose response, cytotoxicity control for M. tuberculosis inhibitor project (AID 435019);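 further: 0% = background wells and 100% = vehicle-treated cells; lower values mean fewer viable cells so more cytotoxicity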
# Conditions: cytotoxicity counter-screen; series mostly up to 40 µM; viability: at the top concentration
row,SMILES,viability [%]
1,CCOC(=O)CSCC(=O)N1CCC(Cc2ccccc2)CC1,96
2,Cc1cccc(OCC(=O)NNC(=O)c2cc3ccccc3oc2=O)c1,94
3,COc1ccc(OC(=O)c2cc3cc(Cl)ccc3oc2=O)cc1,106
4,Cn1c(SCc2ccccc2)nc(N)c(N=O)c1=O,90.2
5,CCOc1ccc(NC(=O)CSc2cn[nH]n2)cc1,97.2
6,CCOc1ccc(N=CNc2ccc(OCC)cc2)cc1,102
7,Cc1ccc(C(=O)N/N=C/C=C/c2ccccc2)cc1,99.6
8,COc1ccc(OCCCC(=O)OC(C)C(=O)Nc2ccccc2[N+](=O)[O-])cc1 (stereo not given),99.7
9,CCOC(=O)COn1c2c(c3c4no[n+]([O-])c4ccc31)CCCC2,92.7
10,Cc1cc(=O)n2[nH]c(Nc3cccc(Cl)c3)nc2n1,83.3
11,Cc1cc(O)c(/C=N/Nc2cccc(Cl)c2)c(=O)o1,93.5
12,COc1ccc(N2C(=O)C(Cl)=C(Nc3ccccc3O)C2=O)cc1,81
13,Nc1cnc(-c2ccccc2)nc1Cl,84.9
14,COc1ccc2[nH]c(=O)c(CNc3cccc(C)c3)cc2c1,90.8
15,c1nc2n(n1)C1=C(CCCC1)C1(CCCCC1)N2,88.2
16,O=c1oc(-c2ccccc2[N+](=O)[O-])nc2ccccc12,99
17,CCOC(=O)c1ccc(NC(=S)NCCc2ccc(F)cc2)cc1,90.5
18,O=C(CCSc1ccc(Cl)cc1)NC12CC3CC(CC(C3)C1)C2,85.2
19,Cc1ccc(CN2C3CCCC2CC(NC(=S)NCc2ccccc2)C3)cc1 (stereo not given),80.5
20,O=C(Oc1ccccc1)c1ccccc1OS(=O)(=O)c1ccccc1,92.2
21,Cc1cc(N2CCN(C(=O)Nc3ccccc3C#N)CC2)c2ccccc2n1,87.4
22,COc1cc(/C=C2\C(=O)N(c3ccc(S(N)(=O)=O)cc3)N=C2C)ccc1OC(=O)c1ccco1,95.2
23,CSc1nsc(SCC(=O)Nc2ccc(F)cc2F)n1,91.6
24,CC(OC(=O)c1cnc2ccccc2n1)c1ccccc1Cl (stereo not given),94.4
25,Cc1nc(N2CCN(c3ccccn3)CC2)c2c(C)c(C(=O)N3CCN(c4ccc(F)cc4)CC3)sc2n1,81.2
26,CCOc1ccc(NC(C)c2cc(Cl)ccc2O)cc1 (stereo not given),89.1
27,CCOc1ccc(-n2c(O)c(/C=N/Nc3nnc(C)c(=O)[nH]3)c3ccccc3c2=O)cc1,85.7

row,SMILES,viability [%]
1,CCc1ccc(Nc2n[n+](C)c(-c3ccncc3)s2)cc1,89.4
2,Cc1ccc(C(=O)Nc2ccc3c4c(cccc24)CC3)cc1[N+](=O)[O-],89.8
3,Cc1nc2ccc(NC(=O)c3ccc([N+](=O)[O-])cc3[N+](=O)[O-])cc2s1,99.5
4,O=C1c2ccccc2CC1Sc1nnc(-c2ccncc2)o1 (stereo not given),97.9
5,CC(C)NCC(O)c1ccc(O)c(O)c1 (stereo not given),97.2
6,CSc1ccccc1C(=O)NC1CCSc2ccccc21 (stereo not given),93.4
7,CON(C)c1nc(C2CCCCC2)c2cc(C)ccc2n1,82.3
8,Cc1ccc(C)c(N/C(N)=N/c2nc(C)cc(C)n2)c1,80.5
9,C/C=C(\C)C(=O)Nc1cccc(C2=NOC3(C2)C[C@H](C(N)=O)N(C(=O)c2cc([N+](=O)[O-])cc([N+](=O)[O-])c2)C3)c1 (stereo not given in full),99.2
10,CC(C)CCNC(=O)C(c1ccc(O)cc1)N(C(=O)C1COc2ccccc2O1)c1cccc(O)c1 (stereo not given),87.2
11,CCOC(=O)COc1ccc(/C=C2\NC(=S)N(CC)C2=O)cc1,90.3
12,Cc1cc2c(ccc3c2no[n+]3[O-])nn1,107
13,O=C(c1ccc(-c2cccc(C(F)(F)F)c2)o1)N1CCN(c2ccccc2O)CC1,98.3
14,COC(=O)C(C)Oc1ccc2c(c1)O/C(=C\c1ccco1)C2=O (stereo not given),95.4
15,CCOC(=O)C(C)Oc1ccc(OCc2ccccc2)cc1 (stereo not given),93.8
16,Cn1ccnc1-c1nnn(-c2ccc(Cl)c(Cl)c2)n1,101
17,CC12CCC(=O)N1C(C(=O)Nc1ccc(SC(F)F)cc1)CS2 (stereo not given),97.2
18,CCn1cnc2sc(C(=O)Oc3ccc(Br)cc3)c(C)c2c1=O,90.1
19,COc1ccc(NC(=O)CN(C)C(=O)c2n[nH]c3ccccc23)cc1,87.4
20,COc1ccccc1C1CC(c2ccc(Cl)cc2)Nc2ncnn21 (stereo not given),80.5
21,CCN(CC)S(=O)(=O)c1cc(C(=O)Oc2cccc(-c3cnc4ccccc4n3)c2)ccc1Br,93.8
22,Cc1ccc(-c2ccc(C3C(C#N)=C(N)Oc4n[nH]c(C)c43)o2)cc1 (stereo not given),86.2
23,CCc1nnc(N/N=C/c2cc(C)c(C)cc2C)n1N,98.8
24,COc1ccc(-c2nnn(CC(=O)OC3CCCCC3)n2)cc1OC,102
25,CO[C@@H]1[C@@H](OC(N)=O)[C@@H](O)C(Oc2ccc3c(O)c(NC(=O)c4ccc(O)c(CC=C(C)C)c4)c(=O)oc3c2C)OC1(C)C (stereo not given in full),86.3
26,O=C(COC(=O)C1=COCCO1)NCc1ccc(Cl)cc1,93.8
27,O=Cc1ccc2noc(-c3ccc(Cl)cc3)c2c1,94.2

row,SMILES,viability [%]
1,O=S1(=O)CCC(N=Cc2ccc(-c3ccc(Cl)cc3)o2)C1 (stereo not given),86.9
2,Cc1ccc2cc(C)c(N3CCN(c4ccccn4)CC3)nc2c1,86
3,Cc1ccc2[nH]c3c(c2c1)CN(C(=O)CN1CCN(c2ccccn2)CC1)CC3,82.1
4,Cc1cc(C)c2c(CN3CCN(Cc4ccccc4)CC3)cc(=O)oc2c1C,84.9
5,C#CCOCCOCCOCCNc1nc(N2CCN(C(=O)C(Cc3ccc(O)cc3)n3cc(C(N)CC(C)C)nn3)CC2)nc(N2CCN(C(=O)C(Cc3cc4ccccc4[nH]3)n3cc(C(N)Cc4ccc(O)cc4)nn3)CC2)n1 (stereo not given),95.6
6,CC1(C)CN(c2ccccc2)N(C(=O)c2ccc(C#N)cc2)C1=O,88.7
7,CCOc1ccc(-n2cc(-c3ccccc3)c3c(=O)[nH]cnc32)cc1,84.8
8,CCOc1ccc(N2CC(=O)Nc3ccccc3NCC2=O)cc1,89.6
9,Cc1ccccc1-c1nc2cc(N)ccc2o1,89.9
10,O=C([O-])c1ccccc1-[n+]1c(-c2ccccc2)cc(-c2ccccc2)cc1-c1ccccc1,101
11,Cc1nc(-c2ccc(Cl)cc2)sc1C1(C)CC(c2ccc(C#N)cc2)=NO1 (stereo not given),88.5
12,CCOc1cc(C(=O)OCc2ccc(C(=O)OC)o2)cc(Br)c1OC,96.5
13,Cc1ccc(-c2ccnc(=S)[nH]2)cc1,97.5
14,CC12CN3CCN(CC(C3)/C1=N\NC(=O)Nc1cccc(Cl)c1)C2,99.4
15,CNC(CC(C)C)C(=O)NC1C(=O)NC(CC(N)=O)C(=O)NC2C(=O)NC3C(=O)NC(C(=O)NC(C(=O)O)c4cc(O)cc(O)c4-c4cc3ccc4O)C(O)c3ccc(c(Cl)c3)Oc3cc2cc(c3OC2OC(CO)C(O)C(O)C2OC2C[C@](C)(N)C(O)C(C)O2)Oc2ccc(cc2Cl)C1O (stereo not given in full),95.1
16,COc1cc(C)ccc1S(=O)(=O)N1CCN(C23CC4CC(CC(C4)C2)C3)CC1,87
17,Brc1ccc(-c2nc3ncccn3c2Nc2ccc3c(c2)OCCO3)o1,96.2
18,COC(=O)[C@@H](NC(=O)O[C@@H]1C(=O)c2ccc(OC)cc2O[C@H]1c1cccc(C(F)(F)F)c1)C(C)C,84.6
19,Cc1ccn2nc(S(=O)(=O)Nc3c(F)cccc3F)nc2n1,97.5
20,Cc1ccc(OC(=O)CCN2C(=O)c3ccccc3C2=O)cc1C,95.1
21,O=[N+]([O-])c1ccc(N2CCCCC2)s1,94.7
22,Cc1ccc(C)c(C2C(=O)c3ccccc3C2=O)c1,99.8
23,NN(Cc1ccccc1)C(=S)Nc1ccc(Cl)c(Cl)c1,87.4
24,C=C(C)C1Cc2c(C)nn(-c3nc(C)cc(C)n3)c2C1 (stereo not given),82.5
25,O=C(/C=C/c1ccccc1)N1CCN(CCN2C(=O)c3cccc4cccc(c34)C2=O)CC1,84.9
26,COc1ccc(C(=O)NNc2ccccc2)cc1OC,86.6
27,O=C(CSC1=Nc2ccccc2C2=NC(c3ccccc3)C(=O)N12)NC1CCCCC1 (stereo not given),92.2

row,SMILES,viability [%]
1,CN1C(=O)CC(c2ccccc2)C1=O (stereo not given),95.7
2,c1ccc(NNC2=NCCCCC2)cc1,94.5
3,COC(=O)c1ccc(NC(=S)NC(=O)C2CCC2)cc1,96.1
4,COc1cc(/C=C/c2cc[n+](C)cc2)ccc1OCC(=O)Nc1ccc(Cl)c(Cl)c1,96
5,CC1(c2ccc(Cl)c(Cl)c2)NC(=S)N2C1NC(=S)N2c1ccccc1 (stereo not given),91.4
6,Cc1cc(-c2ccc(Cl)cc2)c2cnn(C(C)C)c2n1,88.4
7,Cc1ccc(-c2nc3ccsc3c(=O)o2)cc1,88.2
8,COC(=O)C(C)Oc1ccc(-c2nccc(-c3ccccn3)n2)cc1 (stereo not given),102
9,CCCCSCCCNC(=O)c1cn(CC)c2ccc(S(=O)(=O)N3CCOCC3)cc2c1=O,92.9
10,COc1ccc(C(=O)C[n+]2ccc3c(c2)nc(-c2cc(OC)c(OC)cc2OC)n3C)cc1,101
11,Nc1nc(CN2CCN(c3ccccc3F)CC2)nc(N2CCCc3ccccc32)n1,91.2
12,CCCc1cc(-c2nc(-c3ccc(Br)cc3)cs2)ccn1,87.4
13,CC(=O)c1cccc(NC(=O)C2C3C=CC(C3=C(c3ccccc3)c3ccccc3)C2C(=O)O)c1 (stereo not given),95.7
14,CCOc1ccc(NC(=O)CSc2nc(O)c(C)c(=O)n2-c2ccc(F)cc2)cc1,91.2
15,COc1cccc(C(=O)NC2CC3CCCC(C2)N3CC(=O)Nc2ccc(N(C)C)cc2)c1 (stereo not given),82.4
16,Cc1ccc2c(c1)c1c3n2CCN=C3CCC1,87.1
17,CC(C)Nc1nc(NC(C)C)nc(N(C)N)n1,91.6
18,CCOc1cccc(C=Nc2cc(C)cc(C)c2O)c1O,96.3
19,O=[N+]([O-])c1cc(-c2ccc(/C=N\n3cnnc3)o2)cc([N+](=O)[O-])c1,91.3
20,O=[N+]([O-])c1ccc(-c2ccc(/C=N/c3c(-c4ccco4)nc4ccccn34)o2)cc1,90.6
21,CCCCCC1CC(CC(=O)NC(=S)Nc2ccc([N+](=O)[O-])cc2)C(=O)O1 (stereo not given),92.9
22,CCOC(=O)C(C)Sc1ncnc2c1nnn2-c1ccc(F)cc1 (stereo not given),94.5
23,COc1ccc(-c2ccc(C#N)c(SCC(=O)OCc3ccccc3)n2)cc1OC,88.4
24,CC1(C)C2CCC1(C)C(OCC[N+](C)(C)CC(=O)OC1CCCCC1)C2 (stereo not given),101
